SNCA expr inhib – Primary qHTS assay for inhibitors of alpha-synuclein gene (SNCA) expression | HEK-293 SNCA-luciferase knock-in, luminescence, 24 h | Potency, µM (highest dose often 57.2 µM), for inactives: at the top dose activity change, negative = inhibition, actives largely listed as inhibitors | 140,000 compounds, 0.17% hits | AID 1671194, 2021;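 further: plate controls were DMSO cells for no effect and cell-free wells for full effect; nearly all actives have a fitted effect of over 45% in size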
Luciferase inh – Firefly luciferase inhibition profiling of diverse chemical library using quantitative high-throughput screening | Luciferin 4-monooxygenase (Photinus pyralis), P08659 | purified P. pyralis luciferase, luminescence, biochemical | Potency, µM (top dose mostly 115 µM), actives largely listed as inhibitors | 76,000 compounds, 2.5% hits | AID 1347043, 2019; further: on the % scale 0 is the no-effect control and ±100 the full control effect; nearly all actives have a fitted effect of over 65% in size
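Luminescence read by CCD imager after adding enzyme (10nM final) to wells holding compound, titrated in qHTS. Substrates 10uM each D-luciferin and ATP; buffer 50mM Tris acetate pH 7.5, 10mM Mg acetate, Tween-20, BSA.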
HEK293 tox – Cytotoxic Profiling in HEK 293 Cell Line of Diverse Libraries Using Quantitative High-Throughput Screening. AID 1345083, 2018. HEK 293 viability, ATP luminescence (CellTiter-Glo), 48-72 h. Potency, µM (titrated, usually from 115 µM), for inactives: at the highest dose activity change, negative = cytotoxicity, most hits filed as inhibitors. 94,000 compounds, 6.6% hits; further: on the % scale 0 is the no-effect control and ±100 the full control effect; nearly all actives have a fitted effect of over 60% in size
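Viability of HEK 293 cells, plated at 250 cells/well, was judged by cellular ATP after compound treatment for 48 or 72 hr. Luminescence was imaged 10 min after CellTiter-Glo addition at room temperature.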
HEK293 viab – GF-AFC viability counterscreen for inhibitors of alpha-synuclein gene (SNCA) expression. HEK-293-SNCA-luc viability, GF-AFC fluorescence, 24 h. Potency, µM (series often up to 57.1 µM), for the others: at the top dose activity change, negative = cytotoxicity, most hits filed as cytotoxic. 150,000 compounds, 0.12% hits. AID 1671193, 2021;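 further: 0% = DMSO-treated cells and -100% = medium-only wells without cells; nearly all actives have a fitted effect of over 30% in size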
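HEK-293-SNCA-luc cells (1500/well) plated 24 h, then exposed 24 h to a dilution series; GF-AFC added 30 min at 37C, fluorescence 405/540 nm; normalised to medium-only and DMSO wells, Hill fit.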
hNpr1 antagonist – Natriuretic polypeptide receptor (hNpr1) antagonism - Primary qHTS | Atrial natriuretic peptide receptor 1 (Homo sapiens), P16066 | Potency, µM (titrated, usually from 46.3 µM), inactives show at the highest dose activity change, negative = inhibition, most hits filed as inhibitors | HEK293 hNpr1 GloSensor cGMP, ANP-stimulated luminescence | 76,000 compounds, 1.6% hits; calls by dose curve; further: on the % scale 0 is the no-effect control and ±100 the full control effect; nearly all actives have a fitted effect of over 60% in size
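HEK293 cells stably expressing human Npr1 and cGMP GloSensor pGS-40F, loaded 2 h with 2% GloSensor reagent, given compound 30 min at room temperature. Luminescence read before and 20 min after 0.1 nM hNppA.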
NIH3T3 tox – Cytotoxic Profiling in NIH 3T3 Cell Line of Diverse Libraries Using Quantitative High-Throughput Screening; Potency, µM (doses to about 96.7 µM), without a hit: top-dose activity change, negative = cytotoxicity, usual class: inhibitors; 94,000 compounds, 4.3% hits; NIH 3T3 viability, CellTiter-Glo ATP luminescence, 48-72 h; AID 1345082, 2018; further: on the % scale 0 is the no-effect control and ±100 the full control effect; nearly all actives have a fitted effect of over 55% in size
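Cytotoxicity is measured as loss of cellular ATP: NIH 3T3 cells (400/well) are exposed to compound for 48 or 72 hr at 37 °C, then CellTiter-Glo luminescence is imaged after 10 min at room temperature.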
NPR1 antag cnf – Natriuretic polypeptide receptor (hNpr1) antagonism - Confirmation; shares compounds with hNpr1 antagonist; HEK293 hNpr1 cGMP GloSensor luminescence, ANP-stimulated; Potency, µM (doses to about 57.6 µM), for inactives: at the highest dose activity change, negative = inhibition, hits mostly inhibitors; 1,400 compounds, 76% hits; AID 1347044, 2019; calls by dose curve; further: nearly all actives have a fitted effect of over 70% in size
Npr2 selectivity – Natriuretic polypeptide receptor (hNpr2) antagonism - Subtype selectivity assay. shares compounds with hNpr1 antagonist. 1,400 compounds, 67% hits. Potency, µM (highest dose often 57.6 µM), for inactives: at the highest dose activity change, negative = inhibition, actives largely listed as inhibitors. HEK293 hNpr2 GloSensor cGMP luminescence, CNP-stimulated; calls by dose curve; further: nearly all actives have a fitted effect of over 70% in size
Target sequence (P20594 whole entry, looked up): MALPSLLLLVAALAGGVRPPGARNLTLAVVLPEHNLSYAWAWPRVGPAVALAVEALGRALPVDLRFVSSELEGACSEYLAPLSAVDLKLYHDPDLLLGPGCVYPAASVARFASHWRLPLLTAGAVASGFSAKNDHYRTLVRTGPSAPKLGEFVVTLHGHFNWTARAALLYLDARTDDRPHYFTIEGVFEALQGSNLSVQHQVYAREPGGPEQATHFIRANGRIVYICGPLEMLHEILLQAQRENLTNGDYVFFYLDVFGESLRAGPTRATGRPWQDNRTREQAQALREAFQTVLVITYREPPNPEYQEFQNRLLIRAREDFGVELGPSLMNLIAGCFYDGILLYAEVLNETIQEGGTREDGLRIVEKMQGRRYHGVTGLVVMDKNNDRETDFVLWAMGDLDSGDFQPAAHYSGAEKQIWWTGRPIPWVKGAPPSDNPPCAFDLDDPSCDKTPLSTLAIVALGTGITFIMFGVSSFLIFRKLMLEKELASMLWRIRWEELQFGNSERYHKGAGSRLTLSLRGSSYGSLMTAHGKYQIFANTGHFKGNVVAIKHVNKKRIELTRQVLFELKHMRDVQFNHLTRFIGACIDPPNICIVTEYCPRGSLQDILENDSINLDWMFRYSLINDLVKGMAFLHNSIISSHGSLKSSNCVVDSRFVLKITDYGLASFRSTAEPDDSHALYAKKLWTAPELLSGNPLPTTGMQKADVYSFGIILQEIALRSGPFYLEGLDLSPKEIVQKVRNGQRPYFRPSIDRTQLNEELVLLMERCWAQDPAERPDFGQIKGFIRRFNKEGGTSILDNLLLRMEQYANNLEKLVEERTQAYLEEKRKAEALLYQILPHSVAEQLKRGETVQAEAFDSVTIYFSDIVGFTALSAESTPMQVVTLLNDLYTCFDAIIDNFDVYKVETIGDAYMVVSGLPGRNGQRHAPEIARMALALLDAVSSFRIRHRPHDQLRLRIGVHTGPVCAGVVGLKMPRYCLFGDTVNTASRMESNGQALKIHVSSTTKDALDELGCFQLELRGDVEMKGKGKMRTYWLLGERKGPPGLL
FLuc counter – Natriuretic polypeptide receptor (hNpr1) antagonism - Confirmation firefly luciferase (FLuc) inhibition counterscreen; shares compounds with hNpr1 antagonist; purified FLuc enzyme, luminescence, Km substrate; Potency, µM (top dose mostly 57.6 µM), without a hit: at the highest dose activity change, negative = inhibition, most hits filed as inhibitors; 1,400 compounds, 0.7% hits; AID 1347047, 2019; further: 0% is about no effect
GloSensor ctrl – Natriuretic polypeptide receptor (hNpr1) antagonism - Counterscreen GloSensor control cell line; 1,400 compounds, 69% hits; Potency, µM (doses to about 57.6 µM), for inactives: top-dose activity change, negative = inhibition, usual class: inhibitors; HEK293 GloSensor cGMP, SNP-stimulated, luminescence; shares compounds with hNpr1 antagonist; AID 1347051, 2019; calls by dose curve; further: on the % scale 0 is the no-effect control and ±100 the full control effect; nearly all actives have a fitted effect of over 70% in size
Starred values were filed as active, the others as inactive; i = inactive; u = inconclusive; x = no result shown; [ ] = remark or other dose. In the library only some 7.4% were active in any assay of this set; here they are far more common. Unless noted, the call rests on the fitted dose curve; in most records, active means well fitted curve in the direction sought with a large enough effect; inconclusive means small, poorly fitted or top-dose-only effect, or another doubt; inactive means no such curve, though single readings can be large; an effect the other way counts as inactive or inconclusive. Potency means the concentration at half of the fitted maximal effect.

SMILES | SNCA expr inhib | Luciferase inh | HEK293 tox | HEK293 viab | hNpr1 antagonist | NIH3T3 tox | NPR1 antag cnf | Npr2 selectivity | FLuc counter | GloSensor ctrl
COc1cccc(CN2CCc3c(cc(C(=O)NCc4ccccn4)n3C)C2)c1 | -6.9% | i | u | -4.2% | 1.9% | u | x | x | x | x
Cc1nc(N2CCC(NC(=O)c3ccc4ccccc4n3)CC2)cc(C(F)(F)F)n1 | -13.6% | i | 44.7µM* | -13.2% | 10µM* | u | 13.7µM* | 13.7µM* | 0.6% | 12.2µM*
CC1Oc2ccc(NC(=O)c3ccc(Cl)c(Cl)c3)cc2CN(Cc2ccccc2F)C1=O (stereo not given) | -23.0% | i | u | -5.0% | -17.6% | u | x | x | x | x
O=C(CCC1CCN(c2cc(NC3CC3)ncn2)CC1)N1CCN(c2ccccc2F)CC1 | u | i | u | -25.7% | 12.6µM* | u | 24.3µM* | 21.7µM* | -22.8% | 24.3µM*
CCOc1ccc(CC(=O)N2CCC(Cc3nc(-c4ccc(OC)cc4)no3)CC2)cc1OCC | u | i | u | u | 15.8µM* | u | 27.3µM* | 21.7µM* | -0.1% | 24.3µM*
COc1ccc(-c2cc(N3CCCN(C(=O)c4cccc(Cl)c4)CC3)n[nH]2)cc1 | u | i | u | -4.4% | u | u | 24.3µM* | 13.7µM* | 2.9% | -0.9%
CNC(=O)c1cc(C)cc2onc(C3CCCN3C(=O)Cc3ccccc3)c12 (stereo not given) | x | x | 1.5% | x | x | -17.7% | x | x | x | x
CCNc1cc(N2CCC(CCC(=O)N3CCN(c4cccc(OC)c4)CC3)CC2)ncn1 | u | i | 35.5µM* | -7.7% | 11.2µM* | u | 17.2µM* | 19.3µM* | -19.2% | 17.2µM*
CC(C)c1noc(-c2cn(C3CCN(C(=O)c4cccc(Br)c4)C3)nn2)n1 (stereo not given) | -19.6% | i | u | 1.1% | 11.2µM* | -29.2% | 19.3µM* | 21.7µM* | 1.9% | 21.7µM*
COc1ccc(CN2C[C@H]3CN(Cc4ccc5c(c4)OCCO5)CCN3C2=O)cc1 | -13.9%[87.6 µM] | i | u | -21.1%[87.6 µM] | 10µM* | u | 14µM* | 15.7µM* | -14.1%[86.2 µM] | 14µM*
Cc1nc(N2CCC(C(=O)NC3CCCCCCC3)CC2)cc(C(F)(F)F)n1 | 2.8% | u | u | -1.0% | 10µM* | -37.3% | 7.69µM* | 13.7µM* | 0.9% | 7.69µM*
COc1cccc(C(=O)N2CCN(c3ccnc4ccnn34)CC2)c1 | -0.9%[87.6 µM] | x | u | -4.4%[87.6 µM] | x | u | x | x | x | x
COc1ccc(-c2cn3c(n2)N(C(=O)Cc2cccs2)CCC3)cc1 | 46.1% | i | u | 0.4% | -1.9% | u | x | x | x | x
COCCCNC(=O)c1ccc2nnc(-c3cc[nH]c3)n2c1 | 26.9%[87.6 µM] | x | -10.5%[172 µM] | -7.6%[87.6 µM] | x | -3.9%[138 µM] | x | x | x | x
O=C(Cc1ccc(F)cc1)N1CCN(C(=O)c2nnn3c2COC(c2ccc(Cl)cc2)C3)CC1 (stereo not given) | -14.2% | i | u | -19.2% | 12.6µM* | -25.0% | 24.3µM* | u | -0.9% | 21.7µM*
COC1=C(C(=O)OCc2ccccc2)N(c2c(C)cccc2C)[S+](=O)([O-])c2ccccc21 | x | x | u | x | x | -29.8% | x | x | x | x
COCCn1nnnc1C1CC2(CCOCC2)C(=O)N1Cc1ccc(C)c(C)c1 (stereo not given) | -1.9% | x | -6.1% | u | x | -21.3% | x | x | x | x
Cc1ccc(C2Cn3nnc(C(=O)N4CCN(C(=O)c5cc(Cl)ccc5F)CC4)c3CO2)cc1 (stereo not given) | u | i | u | -1.5% | u | u | 15.3µM* | 19.3µM* | -2.3% | 17.2µM*
Cc1ccc(-c2nc(C(=O)N3CCN(c4ccc(C)cc4C)CC3)no2)cc1 | 5.3% | i | u | 11.0% | 0.0% | u | x | x | x | x
COc1ccc(-c2noc(CC3CCN(C(=O)c4ccc(C)nc4)CC3)n2)cc1 | u | i | u | 10.6% | 7.08µM* | u | 5.44µM* | 6.85µM* | -0.9% | 5.44µM*
COc1ccc(C2Cn3nnc(C(=O)NC4CCCCCCC4)c3CO2)cc1 (stereo not given) | -18.1% | i | u | -7.5% | u | u | u | u | -1.1% | 19.3µM*
CCN1c2cc(C(=O)Nc3ccc(Cl)cc3)ccc2C(=O)N2CCCC21 (stereo not given) | 26.6% | i | -27.2% | -15.8%[12.5 µM] | 0.0% | -2.9% | x | x | x | x
Cc1nc(N2CCC(C(=O)Nc3ccc(F)c(Cl)c3)CC2)cc(C(F)(F)F)n1 | u | i | 25.1µM* | -7.9% | 11.2µM* | u | 21.7µM* | 21.7µM* | 1.1% | 21.7µM*

High-throughput results deposited in PubChem BioAssay by National Center for Advancing Translational Sciences (NCATS).
